Measurements from the supplement of paper PMC11732987, “Enantioselective OTUD7B fragment discovery through chemoproteomics screening and high-throughput optimisation” (Communications Chemistry, 2025).

How the values were obtained:
Test in all cases: log2 ratio of Biotin-Ahx-Ub-VS probe labelling (fragment/DMSO); higher = less target engagement (more negative = stronger competition), active = hit call of the paper (q ≤ 0.05, log2 ratio ≤ -1)
Conditions in all cases: compound concentration: 200 uM; treatment time: 3 h
USP19 = target: T1, USP19 (UniProt O94966)
T1 sequence (whole entry): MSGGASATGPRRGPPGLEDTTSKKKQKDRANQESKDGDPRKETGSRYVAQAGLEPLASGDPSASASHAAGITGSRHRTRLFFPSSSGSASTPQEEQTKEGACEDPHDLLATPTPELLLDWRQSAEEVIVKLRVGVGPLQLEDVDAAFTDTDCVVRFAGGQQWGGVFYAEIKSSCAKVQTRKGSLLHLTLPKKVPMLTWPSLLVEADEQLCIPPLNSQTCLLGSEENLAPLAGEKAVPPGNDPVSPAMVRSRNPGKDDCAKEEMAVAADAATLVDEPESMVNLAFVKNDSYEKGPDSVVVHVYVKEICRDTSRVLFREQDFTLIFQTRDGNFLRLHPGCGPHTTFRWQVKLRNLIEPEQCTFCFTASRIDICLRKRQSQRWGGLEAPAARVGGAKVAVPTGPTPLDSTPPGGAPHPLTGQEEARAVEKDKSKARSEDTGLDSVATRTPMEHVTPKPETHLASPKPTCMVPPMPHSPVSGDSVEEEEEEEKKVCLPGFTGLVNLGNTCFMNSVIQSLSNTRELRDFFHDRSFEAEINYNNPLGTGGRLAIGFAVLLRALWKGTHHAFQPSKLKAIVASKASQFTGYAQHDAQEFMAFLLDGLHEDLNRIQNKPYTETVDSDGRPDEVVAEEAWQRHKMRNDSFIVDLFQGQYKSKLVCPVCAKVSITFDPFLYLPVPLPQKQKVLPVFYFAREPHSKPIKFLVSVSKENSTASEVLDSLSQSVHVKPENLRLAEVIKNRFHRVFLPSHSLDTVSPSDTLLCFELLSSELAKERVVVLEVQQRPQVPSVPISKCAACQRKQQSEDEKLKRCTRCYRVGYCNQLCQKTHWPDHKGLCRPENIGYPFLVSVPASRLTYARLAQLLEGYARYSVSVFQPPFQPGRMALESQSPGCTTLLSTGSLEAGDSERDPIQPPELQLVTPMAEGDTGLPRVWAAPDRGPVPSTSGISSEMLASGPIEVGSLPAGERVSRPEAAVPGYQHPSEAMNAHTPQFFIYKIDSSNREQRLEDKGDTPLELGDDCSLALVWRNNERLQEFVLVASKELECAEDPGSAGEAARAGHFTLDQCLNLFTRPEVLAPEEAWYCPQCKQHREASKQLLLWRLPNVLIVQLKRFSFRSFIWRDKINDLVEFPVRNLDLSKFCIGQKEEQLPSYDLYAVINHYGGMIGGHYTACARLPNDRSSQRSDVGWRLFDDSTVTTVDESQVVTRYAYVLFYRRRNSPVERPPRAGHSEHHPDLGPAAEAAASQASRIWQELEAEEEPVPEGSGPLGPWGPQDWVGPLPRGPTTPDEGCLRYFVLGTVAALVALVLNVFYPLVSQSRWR
Procedure, shortened: (§1)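 HEK293T lysate in Tris/CHAPS/IGEPAL buffer with protease inhibitors (495 µg per sample) was given fragment at 200 µM or vehicle for 3 h, in triplicate. It then received Biotin-Ahx-Ub-VS at 0.5 µM final for 1 h. Labelled DUBs were NeutrAvidin-enriched, digested with LysC and trypsin, and run by diaPASEF LC-MS/MS. Values are average log2 fragment/vehicle ratios by unpaired t-test on global-median-normalised Spectronaut quantities of proteins with ≥2 unique peptides.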

USP24 = USP24 (UniProt Q9UPU5)
Procedure, shortened: as §1

USP25 = target: T2, USP25 (UniProt Q9UHP3)
T2 sequence (whole entry): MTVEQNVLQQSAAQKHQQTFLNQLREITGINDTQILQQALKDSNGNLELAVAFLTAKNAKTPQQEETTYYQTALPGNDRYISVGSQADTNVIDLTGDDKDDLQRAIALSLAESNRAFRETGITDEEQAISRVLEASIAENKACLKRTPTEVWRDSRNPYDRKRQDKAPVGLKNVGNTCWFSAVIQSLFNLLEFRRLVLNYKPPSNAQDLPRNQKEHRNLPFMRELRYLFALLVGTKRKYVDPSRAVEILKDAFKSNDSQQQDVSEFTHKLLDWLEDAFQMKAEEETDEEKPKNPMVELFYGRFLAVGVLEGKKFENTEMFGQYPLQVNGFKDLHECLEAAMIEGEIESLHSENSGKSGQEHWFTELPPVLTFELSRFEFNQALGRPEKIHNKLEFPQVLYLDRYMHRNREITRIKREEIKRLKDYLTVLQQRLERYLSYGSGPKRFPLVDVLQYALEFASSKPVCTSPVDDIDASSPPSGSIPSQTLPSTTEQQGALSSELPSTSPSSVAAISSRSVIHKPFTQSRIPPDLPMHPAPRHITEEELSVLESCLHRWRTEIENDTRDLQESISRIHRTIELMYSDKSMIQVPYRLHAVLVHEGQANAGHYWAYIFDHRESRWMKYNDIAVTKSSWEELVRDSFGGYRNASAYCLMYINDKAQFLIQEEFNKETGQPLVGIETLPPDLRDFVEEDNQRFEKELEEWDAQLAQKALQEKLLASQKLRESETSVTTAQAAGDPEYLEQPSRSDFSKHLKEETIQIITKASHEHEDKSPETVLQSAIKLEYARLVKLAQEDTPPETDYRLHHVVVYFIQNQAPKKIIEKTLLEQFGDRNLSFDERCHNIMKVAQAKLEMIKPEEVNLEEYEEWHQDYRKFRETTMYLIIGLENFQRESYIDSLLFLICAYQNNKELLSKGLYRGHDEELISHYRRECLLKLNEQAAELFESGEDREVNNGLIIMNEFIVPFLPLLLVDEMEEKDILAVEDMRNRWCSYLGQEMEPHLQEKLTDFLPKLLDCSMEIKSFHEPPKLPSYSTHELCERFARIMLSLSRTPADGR
Procedure, shortened: as §1

USP28 = target: T3, USP28 (UniProt Q96RU2)
T3 sequence (whole entry): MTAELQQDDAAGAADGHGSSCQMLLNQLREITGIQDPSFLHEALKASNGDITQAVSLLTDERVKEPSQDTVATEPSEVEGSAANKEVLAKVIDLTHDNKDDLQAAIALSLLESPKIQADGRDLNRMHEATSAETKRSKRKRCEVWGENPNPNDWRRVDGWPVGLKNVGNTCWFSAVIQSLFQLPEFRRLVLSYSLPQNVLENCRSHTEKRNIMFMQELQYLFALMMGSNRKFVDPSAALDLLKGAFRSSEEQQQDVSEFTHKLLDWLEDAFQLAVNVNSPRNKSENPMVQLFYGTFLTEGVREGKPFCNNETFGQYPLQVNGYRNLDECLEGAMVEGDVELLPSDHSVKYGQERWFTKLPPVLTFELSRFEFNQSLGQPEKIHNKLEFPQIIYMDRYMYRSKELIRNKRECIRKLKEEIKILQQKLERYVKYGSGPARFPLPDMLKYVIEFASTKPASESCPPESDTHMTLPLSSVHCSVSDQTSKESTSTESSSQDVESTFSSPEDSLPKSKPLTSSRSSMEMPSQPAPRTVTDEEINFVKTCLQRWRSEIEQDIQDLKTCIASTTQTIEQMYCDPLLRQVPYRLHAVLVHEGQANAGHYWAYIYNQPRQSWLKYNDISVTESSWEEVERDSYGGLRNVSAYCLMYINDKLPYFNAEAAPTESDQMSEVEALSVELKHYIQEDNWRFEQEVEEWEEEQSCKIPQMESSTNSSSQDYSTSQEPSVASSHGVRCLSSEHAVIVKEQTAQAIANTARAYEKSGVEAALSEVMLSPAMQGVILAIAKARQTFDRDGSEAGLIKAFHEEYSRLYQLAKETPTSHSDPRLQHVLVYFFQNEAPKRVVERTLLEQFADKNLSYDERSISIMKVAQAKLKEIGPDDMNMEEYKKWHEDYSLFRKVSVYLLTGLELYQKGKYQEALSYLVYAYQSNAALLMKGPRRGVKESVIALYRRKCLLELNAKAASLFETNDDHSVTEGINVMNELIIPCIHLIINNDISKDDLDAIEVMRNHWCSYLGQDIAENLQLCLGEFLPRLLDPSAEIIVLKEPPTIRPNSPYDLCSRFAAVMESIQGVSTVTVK
Procedure, shortened: as §1

Measured: log2 ratio of Biotin-Ahx-Ub-VS probe labelling

Sequence of USP24 (Q9UPU5 whole entry): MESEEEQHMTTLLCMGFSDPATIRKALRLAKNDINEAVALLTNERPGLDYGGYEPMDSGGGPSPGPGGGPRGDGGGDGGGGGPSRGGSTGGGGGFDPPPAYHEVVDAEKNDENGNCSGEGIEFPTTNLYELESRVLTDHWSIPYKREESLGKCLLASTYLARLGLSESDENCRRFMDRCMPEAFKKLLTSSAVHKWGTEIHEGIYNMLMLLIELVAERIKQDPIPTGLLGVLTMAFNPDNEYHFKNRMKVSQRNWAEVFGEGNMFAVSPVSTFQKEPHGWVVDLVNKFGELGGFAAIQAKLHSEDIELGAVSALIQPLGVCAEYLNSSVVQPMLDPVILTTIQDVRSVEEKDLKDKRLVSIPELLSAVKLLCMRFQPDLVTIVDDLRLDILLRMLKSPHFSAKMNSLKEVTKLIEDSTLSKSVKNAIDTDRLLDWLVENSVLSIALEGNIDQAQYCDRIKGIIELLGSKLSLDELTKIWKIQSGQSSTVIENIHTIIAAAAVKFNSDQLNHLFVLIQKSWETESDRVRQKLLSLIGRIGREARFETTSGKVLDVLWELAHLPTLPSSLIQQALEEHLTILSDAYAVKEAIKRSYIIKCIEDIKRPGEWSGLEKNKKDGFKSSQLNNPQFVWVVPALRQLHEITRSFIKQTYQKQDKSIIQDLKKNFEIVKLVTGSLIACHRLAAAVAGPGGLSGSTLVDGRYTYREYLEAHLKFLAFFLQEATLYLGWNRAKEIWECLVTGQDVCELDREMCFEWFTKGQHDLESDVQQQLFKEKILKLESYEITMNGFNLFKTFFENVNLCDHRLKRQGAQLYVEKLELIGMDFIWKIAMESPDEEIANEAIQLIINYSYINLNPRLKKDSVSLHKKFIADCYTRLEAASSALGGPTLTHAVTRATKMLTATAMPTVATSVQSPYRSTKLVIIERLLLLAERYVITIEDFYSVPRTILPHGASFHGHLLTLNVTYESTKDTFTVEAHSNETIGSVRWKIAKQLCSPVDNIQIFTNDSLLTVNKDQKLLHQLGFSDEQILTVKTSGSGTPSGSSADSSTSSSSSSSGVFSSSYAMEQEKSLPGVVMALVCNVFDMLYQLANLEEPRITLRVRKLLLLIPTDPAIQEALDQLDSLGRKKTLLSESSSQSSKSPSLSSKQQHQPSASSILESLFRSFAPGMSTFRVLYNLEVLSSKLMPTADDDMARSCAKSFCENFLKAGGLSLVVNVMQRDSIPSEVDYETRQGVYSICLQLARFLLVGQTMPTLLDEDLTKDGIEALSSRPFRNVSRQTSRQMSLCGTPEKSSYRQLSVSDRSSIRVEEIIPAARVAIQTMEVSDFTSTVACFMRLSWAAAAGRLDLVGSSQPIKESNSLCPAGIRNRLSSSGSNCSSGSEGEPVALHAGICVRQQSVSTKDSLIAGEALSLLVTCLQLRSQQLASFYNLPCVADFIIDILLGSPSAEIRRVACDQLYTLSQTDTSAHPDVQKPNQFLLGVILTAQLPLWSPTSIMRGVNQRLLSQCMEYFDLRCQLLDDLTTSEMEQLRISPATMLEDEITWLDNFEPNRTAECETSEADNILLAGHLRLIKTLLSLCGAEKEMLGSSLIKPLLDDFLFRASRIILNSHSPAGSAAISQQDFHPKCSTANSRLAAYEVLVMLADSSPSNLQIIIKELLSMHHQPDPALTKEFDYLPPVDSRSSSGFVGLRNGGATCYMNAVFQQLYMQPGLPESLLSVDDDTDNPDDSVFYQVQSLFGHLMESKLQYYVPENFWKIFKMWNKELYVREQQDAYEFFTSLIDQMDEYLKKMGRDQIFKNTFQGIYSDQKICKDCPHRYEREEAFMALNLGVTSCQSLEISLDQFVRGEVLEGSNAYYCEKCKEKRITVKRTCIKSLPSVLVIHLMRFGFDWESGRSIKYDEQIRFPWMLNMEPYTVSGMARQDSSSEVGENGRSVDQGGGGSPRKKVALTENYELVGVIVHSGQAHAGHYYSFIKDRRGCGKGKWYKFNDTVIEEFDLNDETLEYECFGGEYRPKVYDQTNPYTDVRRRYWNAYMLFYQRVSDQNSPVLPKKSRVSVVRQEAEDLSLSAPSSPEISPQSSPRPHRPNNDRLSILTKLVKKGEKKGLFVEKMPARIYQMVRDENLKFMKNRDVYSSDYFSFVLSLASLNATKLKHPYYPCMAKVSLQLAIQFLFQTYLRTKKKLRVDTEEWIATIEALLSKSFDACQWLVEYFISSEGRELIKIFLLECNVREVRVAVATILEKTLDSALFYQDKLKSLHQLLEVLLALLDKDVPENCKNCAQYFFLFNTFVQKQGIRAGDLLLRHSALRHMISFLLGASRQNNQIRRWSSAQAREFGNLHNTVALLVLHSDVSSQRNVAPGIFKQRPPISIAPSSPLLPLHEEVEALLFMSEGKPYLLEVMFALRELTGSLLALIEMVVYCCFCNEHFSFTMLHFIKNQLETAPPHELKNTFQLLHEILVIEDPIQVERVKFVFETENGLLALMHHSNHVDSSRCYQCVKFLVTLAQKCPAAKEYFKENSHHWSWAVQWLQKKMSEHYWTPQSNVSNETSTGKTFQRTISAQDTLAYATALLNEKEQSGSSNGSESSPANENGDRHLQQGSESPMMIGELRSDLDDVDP

CC(NC(=O)CCl)c1noc(Cc2ccccc2)n1 (centres undefined)
inactive: USP19 -0.307 | USP24 -0.498 | USP25 -0.593 | USP28 -0.789
